# Measured values from paper PMC7862700, “An all-to-all approach to the identification of sequence-specific readers for epigenetic DNA modifications on cytosine”.
# What was measured:
# Experiment in all cases: DAPPL (digital affinity profiling via proximity ligation, sequencing); 10 mM Tris-HCl pH 7.5, 50 mM NaCl, 1 mM DTT, 4% glycerol, room temperature, 30 min; GST-TFs on glutathione beads, 16-mer random dsDNA library, 0.1% formaldehyde crosslink after washing; high values mean tight binding
# FEV = biological target: T1, FEV (Homo sapiens, UniProt Q99581 1-238); conditions: protein: recombinant; tags: N-terminal GST; dsDNA, one strand shown
# T1 sequence: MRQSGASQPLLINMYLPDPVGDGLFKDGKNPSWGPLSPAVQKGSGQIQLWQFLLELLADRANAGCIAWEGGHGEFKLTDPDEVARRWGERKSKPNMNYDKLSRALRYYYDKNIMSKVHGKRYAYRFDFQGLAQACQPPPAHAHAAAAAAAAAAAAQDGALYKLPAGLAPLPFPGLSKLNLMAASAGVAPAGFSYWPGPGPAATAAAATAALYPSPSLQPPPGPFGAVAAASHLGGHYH
# Outline: (§1)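 Yeast served to express human transcription factors as GST fusions, which were then captured on glutathione beads and labelled with DNA barcodes. Pooled with a tag-only sample, they were incubated with 200 nmole of a 16-mer random double-stranded DNA library for 30 min at room temperature in Tris/NaCl/DTT/glycerol buffer, washed, crosslinked with 0.1% formaldehyde, ligated by proximity, amplified by PCR and sequenced. Dividing each hexamer's read frequency for a factor by its frequency for the tag-only sample gives the binding signal.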
# ETV5 = ETV5 (Homo sapiens, UniProt P41161 1-510); conditions: protein: recombinant; tags: N-terminal GST; dsDNA, one strand shown
# Chain of ETV5 (P41161 whole entry): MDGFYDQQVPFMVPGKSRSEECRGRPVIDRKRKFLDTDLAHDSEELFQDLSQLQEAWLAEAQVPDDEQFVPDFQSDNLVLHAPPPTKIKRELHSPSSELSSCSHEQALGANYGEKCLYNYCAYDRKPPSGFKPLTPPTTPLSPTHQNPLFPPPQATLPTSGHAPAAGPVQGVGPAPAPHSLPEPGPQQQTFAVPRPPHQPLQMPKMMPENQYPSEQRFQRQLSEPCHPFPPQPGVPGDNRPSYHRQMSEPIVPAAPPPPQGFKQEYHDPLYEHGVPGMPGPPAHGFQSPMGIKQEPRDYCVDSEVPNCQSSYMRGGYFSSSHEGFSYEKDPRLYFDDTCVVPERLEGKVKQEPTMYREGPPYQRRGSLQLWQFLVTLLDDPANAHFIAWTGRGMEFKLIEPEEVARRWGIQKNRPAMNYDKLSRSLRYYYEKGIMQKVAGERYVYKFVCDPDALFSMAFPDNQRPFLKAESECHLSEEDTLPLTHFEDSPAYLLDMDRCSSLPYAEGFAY
# Outline: as §1
# HSF1 = HSF1 (Homo sapiens, UniProt Q00613 1-529); conditions: protein: recombinant; tags: N-terminal GST; chain copies: 3; dsDNA, one strand shown
# Chain of HSF1 (Q00613 whole entry): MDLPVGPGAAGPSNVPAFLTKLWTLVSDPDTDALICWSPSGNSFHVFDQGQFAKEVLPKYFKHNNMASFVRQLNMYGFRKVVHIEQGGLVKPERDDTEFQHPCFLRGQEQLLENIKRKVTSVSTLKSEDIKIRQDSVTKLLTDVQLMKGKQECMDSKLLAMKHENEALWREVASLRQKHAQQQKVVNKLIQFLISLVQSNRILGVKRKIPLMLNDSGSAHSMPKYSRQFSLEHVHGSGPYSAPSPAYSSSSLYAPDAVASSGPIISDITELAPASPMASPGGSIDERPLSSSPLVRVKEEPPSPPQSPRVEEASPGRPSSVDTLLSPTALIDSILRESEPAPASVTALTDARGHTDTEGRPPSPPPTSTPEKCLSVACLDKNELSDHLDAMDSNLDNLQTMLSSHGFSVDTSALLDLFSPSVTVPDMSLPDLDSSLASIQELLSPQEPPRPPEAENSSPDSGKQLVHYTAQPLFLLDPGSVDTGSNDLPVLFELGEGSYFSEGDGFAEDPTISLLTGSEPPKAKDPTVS
# Outline: as §1
# SPIC = biological target: T2, SPIC (Homo sapiens, UniProt Q8N5J4 1-248); conditions: protein: recombinant; tags: N-terminal GST; dsDNA, one strand shown
# T2 sequence: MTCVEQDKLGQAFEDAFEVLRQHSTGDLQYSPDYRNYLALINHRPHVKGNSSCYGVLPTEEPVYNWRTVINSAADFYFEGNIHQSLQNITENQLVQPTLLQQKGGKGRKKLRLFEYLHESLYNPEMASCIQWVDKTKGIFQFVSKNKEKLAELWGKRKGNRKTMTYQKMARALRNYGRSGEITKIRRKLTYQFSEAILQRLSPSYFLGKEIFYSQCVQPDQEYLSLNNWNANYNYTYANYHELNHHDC
# Outline: as §1
# ELF4 = ELF4 (Homo sapiens, UniProt Q99607 1-663); conditions: protein: recombinant; tags: N-terminal GST; dsDNA, one strand shown
# Chain of ELF4 (Q99607 whole entry): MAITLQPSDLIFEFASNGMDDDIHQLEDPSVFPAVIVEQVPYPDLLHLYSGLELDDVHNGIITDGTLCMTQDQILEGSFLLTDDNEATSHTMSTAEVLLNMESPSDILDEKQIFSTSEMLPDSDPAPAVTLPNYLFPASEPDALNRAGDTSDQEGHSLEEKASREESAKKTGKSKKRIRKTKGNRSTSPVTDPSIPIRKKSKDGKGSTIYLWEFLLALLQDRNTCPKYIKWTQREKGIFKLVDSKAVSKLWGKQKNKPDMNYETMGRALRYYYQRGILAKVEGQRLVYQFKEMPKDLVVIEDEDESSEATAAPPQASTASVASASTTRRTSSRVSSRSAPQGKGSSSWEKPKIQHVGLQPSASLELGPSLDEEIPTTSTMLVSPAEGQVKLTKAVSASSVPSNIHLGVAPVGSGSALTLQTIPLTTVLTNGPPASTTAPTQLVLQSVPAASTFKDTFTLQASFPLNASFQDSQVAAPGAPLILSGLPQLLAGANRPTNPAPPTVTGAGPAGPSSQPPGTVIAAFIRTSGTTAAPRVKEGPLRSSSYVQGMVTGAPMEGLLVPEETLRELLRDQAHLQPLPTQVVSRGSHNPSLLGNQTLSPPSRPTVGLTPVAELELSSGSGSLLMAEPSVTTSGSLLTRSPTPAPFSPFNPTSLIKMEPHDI
# Outline: as §1
# ELK4 = biological target: T3, ELK4 (Homo sapiens, UniProt P28324-2 1-405); conditions: protein: recombinant; tags: N-terminal GST; dsDNA, one strand shown
# T3 sequence: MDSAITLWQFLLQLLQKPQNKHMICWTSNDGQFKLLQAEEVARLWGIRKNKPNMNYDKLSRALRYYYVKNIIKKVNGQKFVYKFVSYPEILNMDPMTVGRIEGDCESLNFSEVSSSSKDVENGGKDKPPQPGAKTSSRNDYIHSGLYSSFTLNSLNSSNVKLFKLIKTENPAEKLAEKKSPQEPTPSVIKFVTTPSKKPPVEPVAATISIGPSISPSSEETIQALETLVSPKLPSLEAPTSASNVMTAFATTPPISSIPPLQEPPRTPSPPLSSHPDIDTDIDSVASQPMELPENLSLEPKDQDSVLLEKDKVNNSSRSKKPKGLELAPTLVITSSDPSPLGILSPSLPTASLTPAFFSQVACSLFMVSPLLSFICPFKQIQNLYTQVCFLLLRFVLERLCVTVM
# Outline: as §1
# ETV2 = biological target: T4, ETV2 (Homo sapiens, UniProt O00321 1-342); conditions: protein: recombinant; tags: N-terminal GST; dsDNA, one strand shown
# T4 sequence: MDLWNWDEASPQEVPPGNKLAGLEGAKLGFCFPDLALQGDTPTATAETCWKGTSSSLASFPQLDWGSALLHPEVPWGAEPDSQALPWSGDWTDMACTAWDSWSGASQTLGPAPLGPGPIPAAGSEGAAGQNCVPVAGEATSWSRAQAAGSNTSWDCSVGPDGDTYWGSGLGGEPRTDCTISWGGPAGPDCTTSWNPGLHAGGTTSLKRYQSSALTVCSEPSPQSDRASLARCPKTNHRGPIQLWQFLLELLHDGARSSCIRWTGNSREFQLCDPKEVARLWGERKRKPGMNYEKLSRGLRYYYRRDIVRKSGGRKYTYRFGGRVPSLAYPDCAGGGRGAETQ
# Outline: as §1
# ELF3 = biological target: T5, ELF3 (Homo sapiens, UniProt P78545 1-371); conditions: protein: recombinant; tags: N-terminal GST; dsDNA, one strand shown
# T5 sequence: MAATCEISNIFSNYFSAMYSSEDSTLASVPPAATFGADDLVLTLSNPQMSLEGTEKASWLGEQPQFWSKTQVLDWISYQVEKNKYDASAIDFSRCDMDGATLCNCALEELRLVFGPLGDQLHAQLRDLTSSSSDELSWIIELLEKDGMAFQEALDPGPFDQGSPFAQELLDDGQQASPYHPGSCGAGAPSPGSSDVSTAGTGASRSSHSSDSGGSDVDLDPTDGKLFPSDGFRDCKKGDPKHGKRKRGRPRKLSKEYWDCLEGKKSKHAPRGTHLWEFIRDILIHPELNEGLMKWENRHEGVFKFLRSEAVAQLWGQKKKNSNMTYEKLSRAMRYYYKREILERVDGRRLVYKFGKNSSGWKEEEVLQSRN
# Outline: as §1
# CRX = CRX (Homo sapiens, UniProt O43186 1-299); conditions: protein: recombinant; tags: N-terminal GST; dsDNA, one strand shown
# Chain of CRX (O43186 whole entry): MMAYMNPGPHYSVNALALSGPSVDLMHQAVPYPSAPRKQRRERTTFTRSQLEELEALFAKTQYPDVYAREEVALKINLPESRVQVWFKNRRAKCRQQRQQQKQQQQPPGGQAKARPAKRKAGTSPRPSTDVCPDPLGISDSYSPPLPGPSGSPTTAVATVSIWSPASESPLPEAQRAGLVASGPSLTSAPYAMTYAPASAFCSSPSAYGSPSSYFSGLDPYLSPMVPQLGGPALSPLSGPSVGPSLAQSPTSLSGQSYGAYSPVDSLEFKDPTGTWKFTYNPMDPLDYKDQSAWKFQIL
# Outline: as §1
# ETV1 = ETV1 (Homo sapiens, UniProt P50549 1-477); conditions: protein: recombinant; tags: N-terminal GST; dsDNA, one strand shown
# Chain of ETV1 (P50549 whole entry): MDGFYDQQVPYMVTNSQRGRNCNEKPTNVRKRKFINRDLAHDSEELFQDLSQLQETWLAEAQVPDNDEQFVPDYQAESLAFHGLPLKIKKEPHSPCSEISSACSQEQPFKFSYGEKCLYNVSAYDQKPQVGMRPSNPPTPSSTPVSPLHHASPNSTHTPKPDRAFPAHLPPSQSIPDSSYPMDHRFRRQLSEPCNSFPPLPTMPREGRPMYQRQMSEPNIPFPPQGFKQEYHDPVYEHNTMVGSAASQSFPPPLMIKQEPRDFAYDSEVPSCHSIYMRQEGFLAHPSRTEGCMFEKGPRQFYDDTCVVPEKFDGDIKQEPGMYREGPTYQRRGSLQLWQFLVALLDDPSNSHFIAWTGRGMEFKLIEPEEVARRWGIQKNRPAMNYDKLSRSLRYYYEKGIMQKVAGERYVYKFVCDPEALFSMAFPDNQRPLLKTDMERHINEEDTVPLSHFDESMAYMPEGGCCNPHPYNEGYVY
# Outline: as §1
# ERF = biological target: T6, ERF (Homo sapiens, UniProt P50548 1-548); conditions: protein: recombinant; tags: N-terminal GST; dsDNA, one strand shown
# T6 sequence: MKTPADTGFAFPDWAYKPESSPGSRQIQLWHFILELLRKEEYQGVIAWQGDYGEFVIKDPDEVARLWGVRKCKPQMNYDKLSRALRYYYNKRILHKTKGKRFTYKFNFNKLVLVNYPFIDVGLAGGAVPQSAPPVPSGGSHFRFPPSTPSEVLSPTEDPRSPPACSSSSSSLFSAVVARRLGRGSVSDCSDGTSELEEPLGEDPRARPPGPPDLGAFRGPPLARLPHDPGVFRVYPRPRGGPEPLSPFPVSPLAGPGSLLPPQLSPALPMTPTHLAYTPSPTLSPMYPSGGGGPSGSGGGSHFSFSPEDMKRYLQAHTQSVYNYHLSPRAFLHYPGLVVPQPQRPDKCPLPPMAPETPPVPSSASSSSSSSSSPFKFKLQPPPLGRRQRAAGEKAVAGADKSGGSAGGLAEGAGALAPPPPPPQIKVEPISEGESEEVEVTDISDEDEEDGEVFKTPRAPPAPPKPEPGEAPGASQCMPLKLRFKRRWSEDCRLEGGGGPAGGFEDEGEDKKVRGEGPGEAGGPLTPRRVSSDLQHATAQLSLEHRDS
# Outline: as §1
# ETV3L = biological target: T7, ETV3L (Homo sapiens, UniProt Q6ZN32 1-361); conditions: protein: recombinant; tags: N-terminal GST; dsDNA, one strand shown
# T7 sequence: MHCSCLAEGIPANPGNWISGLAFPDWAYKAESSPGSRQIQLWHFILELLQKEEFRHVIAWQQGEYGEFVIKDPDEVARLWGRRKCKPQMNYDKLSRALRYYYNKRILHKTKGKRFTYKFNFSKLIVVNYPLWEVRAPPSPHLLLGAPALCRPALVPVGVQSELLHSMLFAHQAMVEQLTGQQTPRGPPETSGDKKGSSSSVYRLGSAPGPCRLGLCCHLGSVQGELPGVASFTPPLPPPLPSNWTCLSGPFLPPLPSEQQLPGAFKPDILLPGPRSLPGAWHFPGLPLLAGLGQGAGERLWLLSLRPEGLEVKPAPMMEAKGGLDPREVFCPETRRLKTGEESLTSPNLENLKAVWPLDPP
# Outline: as §1
# ETS2 = biological target: T8, ETS2 (Homo sapiens, UniProt P15036 1-469); conditions: protein: recombinant; tags: N-terminal GST; dsDNA, one strand shown
# T8 sequence: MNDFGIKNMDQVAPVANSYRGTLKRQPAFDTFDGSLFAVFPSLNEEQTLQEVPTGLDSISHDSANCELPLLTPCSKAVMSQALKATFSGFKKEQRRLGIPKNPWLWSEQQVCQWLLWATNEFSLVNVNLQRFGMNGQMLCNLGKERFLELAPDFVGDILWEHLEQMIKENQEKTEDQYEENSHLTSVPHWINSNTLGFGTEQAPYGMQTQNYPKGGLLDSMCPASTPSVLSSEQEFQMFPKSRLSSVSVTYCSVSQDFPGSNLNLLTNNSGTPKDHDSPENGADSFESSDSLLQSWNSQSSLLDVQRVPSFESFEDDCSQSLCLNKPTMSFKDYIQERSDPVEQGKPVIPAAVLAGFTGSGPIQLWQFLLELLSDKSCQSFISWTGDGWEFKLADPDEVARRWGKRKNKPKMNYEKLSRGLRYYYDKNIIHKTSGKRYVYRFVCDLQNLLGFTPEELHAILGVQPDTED
# Outline: as §1
# SPDEF = biological target: T9, SPDEF (Homo sapiens, UniProt O95238 1-335); conditions: protein: recombinant; tags: N-terminal GST; dsDNA, one strand shown
# T9 sequence: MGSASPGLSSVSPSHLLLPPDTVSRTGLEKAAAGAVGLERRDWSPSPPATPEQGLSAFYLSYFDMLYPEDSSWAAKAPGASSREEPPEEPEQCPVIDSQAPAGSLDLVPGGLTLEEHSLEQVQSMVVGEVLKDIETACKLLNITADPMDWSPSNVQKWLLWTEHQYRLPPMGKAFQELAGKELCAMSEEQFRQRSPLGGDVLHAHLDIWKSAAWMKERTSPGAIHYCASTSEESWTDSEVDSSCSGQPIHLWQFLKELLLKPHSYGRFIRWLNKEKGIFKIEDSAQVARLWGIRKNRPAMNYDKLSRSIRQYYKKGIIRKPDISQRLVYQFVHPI
# Outline: as §1
# ETV7 = biological target: T10, ETV7 (Homo sapiens, UniProt Q9Y603 1-341); conditions: protein: recombinant; tags: N-terminal GST; dsDNA, one strand shown
# T10 sequence: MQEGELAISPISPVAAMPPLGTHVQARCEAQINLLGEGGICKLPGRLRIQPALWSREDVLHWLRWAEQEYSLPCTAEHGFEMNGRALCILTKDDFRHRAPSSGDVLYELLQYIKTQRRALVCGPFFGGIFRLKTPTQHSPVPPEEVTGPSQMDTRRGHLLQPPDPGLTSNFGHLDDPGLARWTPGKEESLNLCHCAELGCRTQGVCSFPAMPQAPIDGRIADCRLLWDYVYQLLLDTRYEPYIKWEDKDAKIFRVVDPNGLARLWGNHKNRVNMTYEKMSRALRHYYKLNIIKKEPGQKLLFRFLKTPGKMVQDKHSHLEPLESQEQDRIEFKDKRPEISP
# Outline: as §1
# ELF5 = biological target: T11, ELF5 (Homo sapiens, UniProt Q9UKW6-2 1-255); conditions: protein: recombinant; tags: N-terminal GST; dsDNA, one strand shown
# T11 sequence: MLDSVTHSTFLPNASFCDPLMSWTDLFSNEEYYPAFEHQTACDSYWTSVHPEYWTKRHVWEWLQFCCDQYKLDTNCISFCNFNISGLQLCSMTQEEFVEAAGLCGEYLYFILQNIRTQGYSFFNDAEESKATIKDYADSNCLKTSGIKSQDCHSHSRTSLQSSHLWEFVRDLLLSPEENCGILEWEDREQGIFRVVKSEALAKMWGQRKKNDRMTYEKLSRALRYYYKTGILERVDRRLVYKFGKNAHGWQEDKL
# Outline: as §1
# ETV3 = biological target: T12, ETV3 (Homo sapiens, UniProt P41162-2 1-143); conditions: protein: recombinant; tags: N-terminal GST; dsDNA, one strand shown
# T12 sequence: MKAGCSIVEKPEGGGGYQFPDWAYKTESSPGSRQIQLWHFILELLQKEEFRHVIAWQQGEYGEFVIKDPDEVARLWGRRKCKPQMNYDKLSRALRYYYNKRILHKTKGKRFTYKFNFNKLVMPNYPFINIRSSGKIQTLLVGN
# Outline: as §1
# ETV6 = ETV6 (Homo sapiens, UniProt P41212 1-452); conditions: protein: recombinant; tags: N-terminal GST; dsDNA, one strand shown
# Chain of ETV6 (P41212 whole entry): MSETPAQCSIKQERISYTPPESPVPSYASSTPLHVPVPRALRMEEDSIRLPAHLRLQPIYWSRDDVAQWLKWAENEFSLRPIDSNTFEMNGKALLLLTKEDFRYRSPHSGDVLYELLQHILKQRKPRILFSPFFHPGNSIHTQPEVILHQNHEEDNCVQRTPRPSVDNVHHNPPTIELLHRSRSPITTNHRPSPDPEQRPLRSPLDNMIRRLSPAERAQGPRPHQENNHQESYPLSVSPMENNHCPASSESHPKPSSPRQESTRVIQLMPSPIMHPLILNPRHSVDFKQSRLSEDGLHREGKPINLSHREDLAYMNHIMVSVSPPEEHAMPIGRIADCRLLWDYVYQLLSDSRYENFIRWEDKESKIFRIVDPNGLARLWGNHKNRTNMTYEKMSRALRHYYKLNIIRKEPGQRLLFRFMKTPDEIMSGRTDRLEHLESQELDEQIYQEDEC
# Outline: as §1
sequence,measurement,setting,value
ATATTT,binding signal,FEV,"1.47 fold enrichment (6-mer frequency, TF over GST control)"
same,binding signal,ETV5,"1.54 fold enrichment (6-mer frequency, TF over GST control)"
same,binding signal,HSF1,"1.52 fold enrichment (6-mer frequency, TF over GST control)"
same,binding signal,SPIC,"1.45 fold enrichment (6-mer frequency, TF over GST control)"
same,binding signal,ELF4,"1.53 fold enrichment (6-mer frequency, TF over GST control)"
same,binding signal,ELK4,"1.81 fold enrichment (6-mer frequency, TF over GST control)"
same,binding signal,ETV2,"1.55 fold enrichment (6-mer frequency, TF over GST control)"
same,binding signal,ELF3,"1.54 fold enrichment (6-mer frequency, TF over GST control)"
same,binding signal,CRX,"1.6 fold enrichment (6-mer frequency, TF over GST control)"
same,binding signal,ETV1,"1.56 fold enrichment (6-mer frequency, TF over GST control)"
same,binding signal,ERF,"1.55 fold enrichment (6-mer frequency, TF over GST control)"
same,binding signal,ETV3L,"1.4 fold enrichment (6-mer frequency, TF over GST control)"
same,binding signal,ETS2,"1.58 fold enrichment (6-mer frequency, TF over GST control)"
same,binding signal,SPDEF,"1.54 fold enrichment (6-mer frequency, TF over GST control)"
same,binding signal,ETV7,"1.67 fold enrichment (6-mer frequency, TF over GST control)"
same,binding signal,ELF5,"1.65 fold enrichment (6-mer frequency, TF over GST control)"
same,binding signal,ETV3,"1.65 fold enrichment (6-mer frequency, TF over GST control)"
same,binding signal,ETV6,"1.57 fold enrichment (6-mer frequency, TF over GST control)"
